Shown are actives, neighbours in structure and some others; about 7.9% of the full set was active somewhere.
SW480 rereplic – A quantitative high throughput screen for small molecules that induce DNA re-replication in SW480 colon adenocarcinoma cells | SW480 DNA re-replication, Hoechst DNA content imaging, 48 h | Potency, µM (doses to about 46.1 µM), without a hit: top-dose re-replication activation, usual class: activators | 340,000 compounds, 1.8% hits | AID 624297, 2012; also: % of control where 0% means no effect; nearly all actives have a fitted effect of over 55% in size
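Quantitative HTS format with DMSO vehicle controls; 48 hr drug incubation at 37 C, then 40 min Hoechst staining and scanning imager measurement at 405 nm excitation.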
HT1080NT lethal – qHTS for induction of synthetic lethality in tumor cells producing 2HG: qHTS for the HT-1080-NT fibrosarcoma cell line; Potency, µM (doses to about 46.1 µM), inactives show top-dose activity, negative = less viability, usual class: cytotoxic; 360,000 compounds, 1.6% hits; AID 686970, 2013; HT-1080-NT fibrosarcoma viability, CellTiter-Glo ATP luminescence, 48 h;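 also: NT is the 2HG producing partner of a matched IDH1 knockdown line; 0% = DMSO-treated cells and -100% = media-only wells without cells; nearly all actives have a fitted effect of over 55% in size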
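Compounds were tested in concentration-response format on HT-1080-NT cells for 48 hours at 37 degrees C. Cell viability came from CellTiter-Glo luminescence; curves were classified by r2, response magnitude and activity.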
HT1080 IDH1KD tx – qHTS for induction of synthetic lethality in tumor cells producing 2HG: qHTS for the HT-1080-IDH1KD cell line | HT-1080 IDH1 knockdown viability, ATP luminescence, 48 h | Potency, µM (top dose mostly 46.1 µM), inactives show top-dose activity, negative = toxicity, usual class: cytotoxic | 360,000 compounds, 2% hits;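 also: 0% = DMSO wells and -100% = cell-free medium wells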
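Viability of IDH1-knockdown HT-1080 fibrosarcoma cells was assessed by CellTiter-Glo after 48 h at 37 °C with titrated compound; concentration-effect curves were classified by fit quality and response size.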
KB-V1 cytotox – qHTS assay for MDR1-selective chemotherapeutics: Primary screen using the drug-selected MDR subline cells KB-V1; Potency, µM (highest dose often 46.1 µM), actives largely listed as cytotoxic; AID 1347076, 2019; 400,000 compounds, 3.4% hits; KB-V1 MDR cells viability, CellTiter-Glo, 72 h; also: % is scaled to controls: 0 for no effect and ±100 for the full control effect; nearly all actives have a fitted effect of over 60% in size
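Readout: CellTiter-Glo luminescence, 10 min after addition. Cells: KB-V1 MDR subline, 72 h at 37 degrees C with compound. Analysis: corrected, normalized data fitted to concentration-effect curves.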
MCF10A rerep – A quantitative high throughput screen for small molecules that induce DNA re-replication in MCF 10a normal breast cells; MCF 10A DNA re-replication, Hoechst nuclear intensity, 48 h; Potency, µM (top dose mostly 46.1 µM), for the others: top-dose activity, positive = re-replication, actives largely listed as activators; 350,000 compounds, 2.9% hits; AID 624296, 2012; also: % of control where 0% means no effect; nearly all actives have a fitted effect of over 50% in size
KB-3-1 cytotox – qHTS assay for MDR1-selective chemotherapeutics: Primary screen using the parental adenocarcinoma cell KB-3-1; Potency, µM (titrated, usually from 46.1 µM), usual class: cytotoxic; 400,000 compounds, 1.4% hits; KB-3-1 viability, CellTiter-Glo ATP luminescence, 72 h; also: % is scaled to controls: 0 for no effect and ±100 for the full control effect; nearly all actives have a fitted effect of over 60% in size
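Here the drug-naive KB-3-1 line serves as comparator for MDR sub-line selectivity; cells received compound titrations, 72 h at 37 °C, then CellTiter-Glo readout.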
Active calls of the source: *; i = inactive; ? = inconclusive; / = no result shown; ! = not active in a repeat. Calls follow the shape of the dose curve; as a rule, active = well fitted curve in the direction sought with a large enough effect; inconclusive = small, poorly fitted or top-dose-only effect, or another doubt; inactive = no such curve, though single readings can be large; an effect the other way counts as inactive or inconclusive. Potency is read from the fitted curve at half-maximal effect.

SMILES	SW480 rereplic	HT1080NT lethal	HT1080 IDH1KD tx	KB-V1 cytotox	MCF10A rerep	KB-3-1 cytotox
COc1ccc(/C=N/NC(=O)c2cc3c(ccc4ccccc43)o2)cc1OC	?	-3%	-17%	?	16µM*	?
COc1c(C)cc(Br)cc1C(=O)Nc1ccccc1C	-37%	16%	1%	i	1.5µM*	i
CC1(C(=O)Nc2cccc(Oc3ccccc3)c2)CCN1Cc1cc2ccccc2o1 (centres undefined)	/	-24%	?	i	/	i
COc1cccc(/C=N/NC(=O)c2ccc3nc[nH]c3c2)c1O	?	?	?	i	5%	i
Cc1ccc(/C=C/c2ccc(N(C)C)cc2)[n+](C)c1	-2%	-30%	?	i	-11%	2.1µM*
CCCCCC(=O)Nc1nc2ccccc2[nH]1	?	?	?	?	21%	23µM*
CC(C)NC(=O)C1C(c2ccccc2)=Nc2ccccc2N1C(=O)c1ccc(C(F)(F)F)cc1 (centres undefined)	/	8%	1%	?	/	i
CC(=O)Oc1ccc2c(c1)CCC1C2CCC2(C)C(OC(C)=O)CCC12 (centres undefined)	0%	-1%	0%	10µM*	?	?
O=C(NC1CCCCC1)C(c1ccnc2ccccc12)n1c(=O)c(-c2ccccc2)nc2ccccc21 (centres undefined)	/	13µM*	12µM*	23µM*	/	18µM*
CC(CCc1ccccc1)NC(=O)COC(=O)c1ccc([N+](=O)[O-])cc1 (centres undefined)	-2%	9%	-3%	i	2%	i
FC(F)OC(Cl)C(F)(F)F (centres undefined)	2%	/	/	/	-2%	/
CCCCC(=O)Nc1cccc(-c2csc(-c3ccccc3)n2)c1	?	-22%	?	i	26µM*	i
Cn1c(Oc2ccc(Cl)cc2)nc2c1c(=O)n(Cc1ccc(F)cc1)c(=O)n2C	/	/	/	i	/	i
Cc1ccccc1C(=O)O/N=C(\N)Cc1cccs1	?	?	18µM*	i	-2%	?
COc1ccc(CN(C)C(=O)CCNS(=O)(=O)c2ccccc2)c(OC)c1	/	5%	4%	i	/	i
N#C/C(=C(/O)COc1ccc(Cl)cc1)c1nc2ccccc2s1	0%	-9%	-6%	13µM*	16µM*	?
CSc1ccc(OC2CCN(Cc3ccccc3)CC2)cc1	?	0%	-6%	16µM*	?	i
CCOc1ccc2nc(SCC(=O)NNC(=O)c3ccco3)c(C)cc2c1	-9%	12%	-1%	i	9%	?
CCn1c(/C=C/c2ccccc2Cl)nc2ccccc2c1=O	?	-5%	0%	i	16µM*	i
CCCc1cnc2c(c1SCC(=O)N(C)c1ccccc1)c(=O)n(C)c(=O)n2C	/	/	/	i	/	i
C/C(N)=C(/C#N)C(=O)CSc1nnc(COc2cc(C)ccc2C)o1	20%	-6%	-1%	i	18µM*	i
O=[N+]([O-])c1ccc(O)c(C=Nc2ccc3nc(-c4ccccc4)[nH]c3c2)c1	0%	-29%	-24%	i	?	i
